# Assay results taken from PubChem BioAssay.
# Activity calls are given as the source filed them. Unless noted, the rule behind the calls is not given here.
# Legend:
# [1] = HepG2 liver cancer cell viability effects, profiling panel, resazurin fluorescence, 24 h, PK04 Diversity Set (AID 1172); conditions: higher = more signal
# [2] = basal S. cerevisiae growth modulation, no modifier, primary screen, OD600, strain BY4716, 24 h, basal condition (AID 1173); conditions: OD600, 24 h, higher = more signal, called active from +8 up or from −8 down
# [3] = MM1S myeloma cell viability, profiling panel, resazurin fluorescence, basal, 24 h, PK04 Diversity Set (AID 1174); conditions: higher = more signal, called active from +8 up or from −8 down;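 note: MM1S multiple myeloma cell line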
# [4] = target: Dihydroorotate dehydrogenase (quinone), mitochondrial (Plasmodium falciparum (isolate 3D7)) (UniProt Q08210); assay: PfDHODH enzyme inhibitors, primary screen, biochemical, C-terminal His tag, absorbance 600 nm (AID 1175); conditions: DCIP absorbance 600 nm, higher = more signal, called active from +8 up or from −8 down;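 note: recombinant parasite enzyme with a five histidine tag at its C terminus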
# Dihydroorotate dehydrogenase (quinone), mitochondrial (Plasmodium falciparum (isolate 3D7)), sequence (Q08210 whole entry, looked up): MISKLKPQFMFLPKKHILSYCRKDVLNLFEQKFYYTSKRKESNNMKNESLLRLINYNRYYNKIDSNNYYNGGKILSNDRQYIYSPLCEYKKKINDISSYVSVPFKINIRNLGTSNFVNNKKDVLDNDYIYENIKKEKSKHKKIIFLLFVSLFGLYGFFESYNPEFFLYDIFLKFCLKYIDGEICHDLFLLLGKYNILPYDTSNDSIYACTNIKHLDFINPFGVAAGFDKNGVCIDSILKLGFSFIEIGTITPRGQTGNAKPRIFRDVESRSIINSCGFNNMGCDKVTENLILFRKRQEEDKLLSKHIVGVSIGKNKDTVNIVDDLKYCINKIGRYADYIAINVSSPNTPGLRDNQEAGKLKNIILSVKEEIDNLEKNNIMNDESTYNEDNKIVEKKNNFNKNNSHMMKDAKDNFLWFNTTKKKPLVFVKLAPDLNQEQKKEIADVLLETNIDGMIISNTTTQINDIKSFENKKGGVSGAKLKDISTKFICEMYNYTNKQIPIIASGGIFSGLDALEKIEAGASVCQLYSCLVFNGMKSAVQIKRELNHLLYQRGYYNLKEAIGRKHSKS
# [5] = P. aeruginosa biofilm formation inhibitors, primary screen, strain PAO1, LB-PBS medium, absorbance 600 nm (AID 1176); conditions: P. aeruginosa PAO1 growth/biofilm, A600, 12 h; higher = more signal
# [6] = S. cerevisiae RM11-1a growth modifiers, primary screen, strain RM11-1a, OD600, basal, 24 h (AID 1177); conditions: OD600, 24 h, higher = more signal, called active from +8 up or from −8 down;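 note: cultures grown under basal conditions with no added stressor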
# [7] = E. coli acrAB mutant growth effects, primary screen, E. coli filamentation inducers, strain DRC39, OD650, 24 h (AID 1178); conditions: higher = more signal, called active from +8 up or from −8 down;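 note: growth measured as culture turbidity by optical density at 650 nm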
# [8] = E. coli acrAB mutant growth effects, primary screen, E. coli filamentation inducers, strain DRC39, OD650, 48 h (AID 1179);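 note: screen aims at cell division blockers that make cells filament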; conditions: E. coli DRC39 delta-acrAB growth, higher = more signal, called active from +8 up or from −8 down
# [9] = RPMI8226 myeloma cell viability, profiling panel, resazurin fluorescence, basal, 24 h, PK04 Diversity Set (AID 1180); conditions: higher = more signal;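 note: RPMI8826 multiple myeloma cell line at 5000 cells per well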
# [10] = target: E3 ubiquitin-protein ligase XIAP (Homo sapiens) (UniProt P98170); assay: XIAP binders, primary screen, biophysical, small-molecule microarray, fluorescence 635 nm (AID 1181); conditions: small-molecule microarray binding, higher = more signal;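 note: score merges 667 nm emission and signal to noise over triplicate slides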
# E3 ubiquitin-protein ligase XIAP (Homo sapiens), sequence (P98170 whole entry, looked up): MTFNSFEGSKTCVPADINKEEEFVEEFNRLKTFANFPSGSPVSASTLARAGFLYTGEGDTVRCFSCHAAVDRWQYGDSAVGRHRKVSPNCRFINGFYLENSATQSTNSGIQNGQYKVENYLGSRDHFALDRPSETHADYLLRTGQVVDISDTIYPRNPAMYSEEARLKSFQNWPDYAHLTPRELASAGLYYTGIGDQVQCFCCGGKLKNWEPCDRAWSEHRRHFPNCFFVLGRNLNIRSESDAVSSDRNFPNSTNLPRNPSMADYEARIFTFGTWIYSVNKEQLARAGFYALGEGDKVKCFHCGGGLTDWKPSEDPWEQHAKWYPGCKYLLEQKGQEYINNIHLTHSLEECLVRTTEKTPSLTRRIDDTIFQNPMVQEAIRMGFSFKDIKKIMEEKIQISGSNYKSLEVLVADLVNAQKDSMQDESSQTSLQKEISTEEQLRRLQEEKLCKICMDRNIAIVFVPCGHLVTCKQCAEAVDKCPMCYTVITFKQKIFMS
# [11] = tested on: XIP peptide (Xip251-270) binding; assay: small-molecule binders of XIP peptide, primary screen, biochemical, small-molecule microarray, fluorescence 635/667 nm, 0.1 µg/mL protein (AID 1182); conditions: fluorescent protein binding, 635 nm, higher = more signal, called active from +8 up or from −8 down
# XIP peptide (Xip251-270) = assay: small-molecule binders of XIP peptide, primary screen, biochemical, small-molecule microarray, fluorescence 635/667 nm, 0.5 µg/mL protein (AID 1183); conditions: small-molecule microarray binding, fluorescence 635 nm; higher = more signal
# [12] = Plasmodium falciparum growth inhibition, primary screen, strain 3D7, DAPI fluorescence, 100 nL (AID 1184);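 note: parasites grown inside human red blood cells in medium with human serum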; conditions: P. falciparum 3D7 growth, 3 d, higher = more signal
# [13] = target: Homeobox protein Hox-A13 (Mus musculus) (UniProt Q62424); assay: inhibitors of HoxA13-DNA binding, primary screen, biochemical, fluorescence polarization, labeled oligonucleotide (AID 1185); conditions: 15 min, higher = more signal, called active from +8 up or from −8 down
# Homeobox protein Hox-A13 (Mus musculus), sequence (Q62424 whole entry, looked up): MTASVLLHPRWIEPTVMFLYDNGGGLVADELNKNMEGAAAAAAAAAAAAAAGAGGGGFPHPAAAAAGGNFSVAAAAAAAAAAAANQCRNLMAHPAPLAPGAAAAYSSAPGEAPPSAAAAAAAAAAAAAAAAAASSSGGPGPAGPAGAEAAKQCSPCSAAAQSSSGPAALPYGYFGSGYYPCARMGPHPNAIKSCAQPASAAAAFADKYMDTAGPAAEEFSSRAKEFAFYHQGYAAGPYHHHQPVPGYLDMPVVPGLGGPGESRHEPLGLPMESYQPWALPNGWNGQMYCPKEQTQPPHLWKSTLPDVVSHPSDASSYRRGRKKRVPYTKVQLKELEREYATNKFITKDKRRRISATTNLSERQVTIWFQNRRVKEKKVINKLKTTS
# [14] = inhibitors of hydroxyurea-induced Chk1 phosphorylation, primary screen, imaging, HeLa, phospho-Chk1 antibody, percent positive cells (AID 1186); conditions: hydroxyurea-induced phospho-Chk1 immunofluorescence imaging, higher = more signal
# [15] = inhibitors of hydroxyurea-induced Chk1 phosphorylation, primary screen, imaging, HeLa, phospho-Chk1 nuclear intensity (AID 1187); conditions: hydroxyurea-induced phospho-Chk1 immunofluorescence imaging, higher = more signal
SMILES,z-score [1],z-score [2],z-score [3],composite z-score [4],z-score [5],z-score [6],z-score [7],z-score [8],z-score [9],composite z-score [10],composite z-score [11],composite z-score (XIP peptide (Xip251-270)),z-score [12],z-score [13],z-score [14],z-score [15]
CN(C)CCCCCCNC(=O)[C@@H]1C[C@@H]2C(=O)N[C@@H](Cc3ccccc3)C(=O)N2[C@@H]1c1ccc(O)cc1,-0.591,-0.58 (inactive),-1.09 (inactive),0.0288 (inactive),-0.0059 (inactive),0.179 (inactive),-0.725 (inactive),-1.25 (inactive),-0.974,0.458,0.594 (inactive),0.887,-1.19,-2.65 (inactive),-0.165 (inactive),0.272 (inactive)
CCS[C@H]1[C@@H](C(=O)O)[C@H](c2ccc(C)cc2)N(S(=O)(=O)c2ccc(C)cc2)[C@@H]1CC,0,0.788 (inactive),-0.751 (inactive),-1.03 (inactive),0.257 (inactive),-0.0137 (inactive),-0.419 (inactive),0.843 (inactive),-0.702,-0.167,0.458 (inactive),0.327,0.184,-2.35 (inactive),-0.72 (inactive),-0.307 (inactive)
CCCC[C@H]1OB(O)C[C@H]2C1=C(COC)Cn1c(=O)n(-c3ccccc3)c(=O)n12,-0.248,-0.607 (inactive),-0.228 (inactive),-0.485 (inactive),0.0937 (inactive),0.523 (inactive),0.451 (inactive),0.452 (inactive),-0.214,-0.053,0.81 (inactive),-0.305,-1.29,-2.41 (inactive),-0.503 (inactive),-0.639 (inactive)
COC(=O)[C@@]1(Cc2ccc(F)cc2)[C@H]2c3cc(C(=O)N(C)C)n(Cc4cc(F)c(F)c(F)c4)c3C[C@H]2CN1C(=O)c1ccccc1,-2.13,1.56 (inactive),-1.97 (inactive),0.349 (inactive),0.15 (inactive),1.16 (inactive),-0.194 (inactive),0.38 (inactive),-3.47,0.157,0.0639 (inactive),0.626,-1.66,-3.48 (inactive),0.0893 (inactive),0.175 (inactive)
C#C[C@H](O[Si](C#Cc1ccc(Oc2ccccc2)cc1)(C(C)C)C(C)C)c1ccccc1,-1.03,-12.7 (active),-0.675 (inactive),-0.289 (inactive),0.702 (inactive),0.619 (inactive),-0.363 (inactive),-0.172 (inactive),-1.73,-0.132,0.359 (inactive),-0.418,-1,-1.04 (inactive),0.179 (inactive),-0.049 (inactive)
CN1C(=O)C2C=CC(C(O)C3CC=CCC3)N(N(c3ccccc3)c3ccccc3)C2C1=O (stereo not drawn),0.129,1.16 (inactive),-1.17 (inactive),-0.0647 (inactive),0.599 (inactive),0.595 (inactive),-0.486 (inactive),0.364 (inactive),-1.06,-0.269,0.241 (inactive),-0.283,-0.201,-1.18 (inactive),0.451 (inactive),0.0168 (inactive)
O=C1NC(=O)C2C1C=CC(C(O)c1cc(C(F)(F)F)cc(C(F)(F)F)c1)N2Nc1ccccn1 (stereo not drawn),-0.85,0.885 (inactive),-1.27 (inactive),-1.14 (inactive),1.36 (inactive),0.0176 (inactive),-0.509 (inactive),-1.42 (inactive),-1.2,-0.152,0.604 (inactive),0.797,-0.352,-3.28 (inactive),0.429 (inactive),0.178 (inactive)
CN1C=C(C(=O)OCCS(C)(=O)=O)C(C(=O)OCCS(C)(=O)=O)=CC(c2ccc(CO)cc2)=CC1C1CC1 (stereo not drawn),-0.15,-1.68 (inactive),-0.83 (inactive),-0.524 (inactive),-0.447 (inactive),0.0635 (inactive),0.815 (inactive),0.63 (inactive),-0.189,-0.359,0.943 (inactive),-0.452,-2.35,-5.4 (inactive),-1.15 (inactive),0.15 (inactive)
COc1cccc(-c2cccc(=O)o2)c1,-0.314,-7.29 (inactive),-0.28 (inactive),-1.02 (inactive),0.381 (inactive),0.346 (inactive),-0.0605 (inactive),-0.17 (inactive),-0.0335,0.488,-0.256 (inactive),0.688,0.0459,-2.09 (inactive),0.317 (inactive),-0.169 (inactive)
O=C(N1CCCCC1)[C@]1(Cc2ccccc2)N=C(c2ccc(OCCCO)cc2)O[C@@H]1c1ccccc1,0.0053,-1.88 (inactive),-2.94 (inactive),-0.0047 (inactive),0.208 (inactive),1.02 (inactive),0.137 (inactive),-0.829 (inactive),-3.93,0.205,0.0557 (inactive),0.657,-2.79,-4.71 (inactive),-0.6 (inactive),-0.641 (inactive)
C=CCNC(=O)[C@@H]1[C@H]2C(=O)O[C@H](c3ccccc3)[C@H](c3ccccc3)N2[C@H](c2ccc(O)cc2)[C@@]12C(=O)Nc1ccc(C#CCNC(N)=O)cc12,-0.361,0.295 (inactive),0.194 (inactive),-0.433 (inactive),0.0485 (inactive),0.24 (inactive),-0.0851 (inactive),-0.124 (inactive),0.221,-0.33,0.33 (inactive),0.0915,-0.1,-3.36 (inactive),-0.0873 (inactive),-0.0078 (inactive)
COCCOC(=O)N1C(=O)[C@@]2(c3cc(C#CCCO)ccc31)[C@H](C(N)=O)[C@H]1C(=O)O[C@H](c3ccccc3)[C@H](c3ccccc3)N1[C@@H]2c1ccc(O)cc1,-0.256,-0.089 (inactive),0.0773 (inactive),-0.176 (inactive),0.181 (inactive),-0.204 (inactive),0.125 (inactive),-0.176 (inactive),-0.104,0.142,-0.13 (inactive),-0.452,2.08,-4.08 (inactive),0.0513 (inactive),-0.0312 (inactive)
C[C@@]1([C@@H](NC(=O)c2ccc(-c3ccccc3)cc2)c2ccc(Cl)cc2)C[C@H]1C1CCCCC1,-0.953,1.52 (inactive),-2.24 (inactive),-0.0475 (inactive),-0.195 (inactive),2 (inactive),-0.325 (inactive),-0.561 (inactive),-6.37,0.119,-0.223 (inactive),0.492,-0.311,-2.06 (inactive),-0.273 (inactive),0.861 (inactive)
COCCOC(=O)N1C(=O)[C@@]2(c3cc(C#CC4(O)CCCCCC4)ccc31)[C@H](c1ccc(OCCO)cc1)N1[C@H](c3ccccc3)[C@H](c3ccccc3)OC(=O)[C@H]1[C@@H]2C(=O)N1CCN(c2ncccn2)CC1,-0.0209,2.29 (inactive),-0.549 (inactive),-1.64 (inactive),2.57 (inactive),3.15 (inactive),-0.534 (inactive),-0.477 (inactive),-0.305,-0.0582,0.647 (inactive),0.61,-2.06,0.253 (inactive),-0.0615 (inactive),0.22 (inactive)
CO[C@H]1O[C@H](CO)[C@@H](OC(=O)Nc2cccc(F)c2)[C@H](OC(=O)Nc2ccccc2)[C@@H]1OC(=O)Nc1ccccc1,-1.62,0.706 (inactive),-2.56 (inactive),0.127 (inactive),0.758 (inactive),0.666 (inactive),-0.002 (inactive),-0.0057 (inactive),-2.4,0.0623,1.23 (inactive),0.82,-1.26,-6.57 (inactive),0.108 (inactive),0.358 (inactive)
C=CCOC(=O)[C@H]1[C@@H]2C(=O)O[C@@H](c3ccccc3)[C@@H](c3ccccc3)N2[C@@H](c2ccc(OCCOC(=O)[C@@H]3C[C@@H]4C(=O)N[C@@H](CC(C)C)C(=O)N4[C@@H]3c3ccc(O)cc3)cc2)[C@]12C(=O)Nc1ccccc12,0.256,1.23 (inactive),-0.347 (inactive),-0.295 (inactive),2.94 (inactive),2.05 (inactive),-0.149 (inactive),-0.72 (inactive),0.169,-0.0559,1.25 (inactive),0.802,-1.66,-0.596 (inactive),0.659 (inactive),0.991 (inactive)
O=C1O[C@H](c2ccccc2)[C@H](c2ccccc2)N2[C@H]1[C@@H](C(=O)N1CCCCCCC1)[C@]1(C(=O)Nc3ccc(C#CC4=CCCCC4)cc31)[C@H]2c1ccc(OCCO)cc1,-0.881,0.362 (inactive),0.241 (inactive),-0.585 (inactive),2.25 (inactive),0.6 (inactive),0.825 (inactive),0.286 (inactive),0.326,1.08,2.27 (inactive),0.77,-2.33,-15.4 (active),0.606 (inactive),1.04 (inactive)
NCCCCCCNC(=O)[C@@H]1C[C@@H]2C(=O)NCC(=O)N2[C@@H]1c1ccc(O)cc1,-0.45,0.333 (inactive),1.02 (inactive),0.99 (inactive),0.696 (inactive),0.681 (inactive),-0.0366 (inactive),-0.697 (inactive),0.08,0.0761,-0.0092 (inactive),0.755,-0.634,-1.98 (inactive),0.563 (inactive),0.457 (inactive)
